The results in this text go back to PubChem BioAssay (NCI).

About 83,000 compounds went through this panel and 20% of them were active in at least one assay; those are over-represented in the sample as a whole.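 Testing used 96-well plates and a 48-hour single-concentration exposure. Example: -40 means 40% of the starting cells died.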 Values without a mark were called inactive. Active and inactive are the calls of the source.

This test relates to UO-31 renal. The test is described as follows: NCI-60 one-dose screen, 48 h (100 = growth as untreated, 0 = no growth, -100 = all killed). To be noted: 10 µM unless noted. How it is done: Growth inhibition of the UO-31 human tumor cell line is measured as a screen for anti-cancer activity. Cells are grown in 96 well plates and exposed to the test compound for 48 hours. Compounds are tested at a single concentration, which is 10^-5 M for most compounds. The reported endpoint is percent growth (GI% or GIPRCNT), where numbers from 0 - 100% represent growth inhibition, and numbers from -100% - 0 represent cell death. For example, a value of 40 represents 60% growth inhibition. A value of 0 means no net growth occurred over the course of the experiment. A value of -40 indicates 40% of cells at the beginning of the experiment died by the end of the experiment. A value of -100 means all cells are dead at the end of the experiment.
NCI-60 Human Tumor Cell Lines Screen was performed using the standard one-dose NCI protocol, which is described in more detail at https://dtp.cancer.gov/discovery_development/nci-60/default.htm.
Compounds with GIPRCNT values below 10 were considered active. Activity score was based on GIPRCNT using the following formula: […]
Score is 0 for GIPRCNT values of 100 or above, 50 for GIPRCNT values of 0, and 100 for GIPRCNT values of -100.
For `Cc1nc(Nc2ccc(NC(=S)Nc3ccccc3)cc2)c2ccccc2n1`, the growth is 85.7%.
Regarding `O=C1C2=C(CCN(Cc3ccccc3)C2)N2CCN=C2N1Cc1ccc(F)cc1F`, the growth was 32.5%.
For `COc1ccc(-c2nc3ncccn3c2/C=C/C(=O)c2cc(OC)c(OC)c(OC)c2)cc1` the value was 17%; for `CC(C)OCCCNCC(=O)Nc1ccc(S(=O)(=O)c2ccc(NC(=O)CNCCCOC(C)C)cc2)cc1`, 90.8%.
The value for `CCn1c(Sc2nnc(Nc3ccccc3)s2)nc2c1c(=O)n(C)c(=O)n2C` was 73%; that for `Nc1ccc(S(=O)(=O)Nc2ccsc2-c2nc(-c3ccccc3)no2)cc1` was 71.3%; that for `CCCCNCC(=O)Nc1ccc(C(=O)OCC)cc1` was 91.8%.
As to `Cc1nn(-c2ccccc2)c2c1C(c1ccc([N+](=O)[O-])cc1)C(C#N)=C(N)O2` (stereo not given), the growth is 70.4%.
For `CCCCNC(=O)c1cc(NCc2cc(O)ccc2O)ccc1O` the value was 57%.
For `N#Cc1c(N)nc2c(nnn2-c2cccc(C(F)(F)F)c2)c1N` the value was 58.2%; for `CCOC(=O)c1sc2ccc(NCc3nc[nH]c3C)cc2c1NC(=O)c1cc(OC)c(OC)c(OC)c1`, 70.4%.
For `CNC=O` the value was 89.5%.
Consider `O=[N+]([O-])c1ccccc1C(O)Cc1ccc2ccccc2n1` (stereo not given), for which the growth was 66.6%.
Turning to `NS(=O)(=O)Oc1ccc(-c2sc3cc(O)ccc3c2C(=O)c2ccc(OCCN3CCCCC3)cc2)cc1`, the growth was 43.6%.
For `Cc1cc(N(CCCNc2ccnc3cc(Cl)ccc23)Cc2ccccn2)nc(N2CCCC2)n1` the value was 53.8%; for `CCOC(=O)c1ccc(-c2ccc3cc(OC)ccc3c2)nc1C`, 93.9%; for `Cc1ccc(NSc2ccccc2[N+](=O)[O-])cc1`, 33.1%.
For `Cc1cc(C(c2ccccc2)c2ccccc2)ccc1NS(=O)(=O)c1ccccc1` the value was 82.3%; for `NS(=O)(=O)c1cnccc1-n1ccc(=O)c(S(N)(=O)=O)c1`, 68.6%.
The value for `COC(=O)CCCNC(=O)C(=O)c1c(O)c(O)c(C(C)C)c2cc(C)c(-c3c(C)cc4c(C(C)C)c(O)c(O)c(C(=O)C(=O)NCCCC(=O)OC)c4c3O)c(O)c12` was -5.61% (active).
As for `CNC(=O)c1cc(Oc2ccc3nc(NC(=O)Nc4cc(C(F)(F)F)cc(C(F)(F)F)c4)sc3c2)ccn1`, the growth was -69.9% (active).
`O=C1CSC(c2ccccc2O)N1c1nnc(Cn2cnnc2)o1` (stereo not given): the growth is 46.7%.
For `OC(c1cccc(OCc2ccccc2)c1)c1nnc(-c2ccccc2)o1` (stereo not given) the value was 68.1%; for `O=[N+]([O-])c1ccc(-c2cc3c(Nc4ccc(Cl)c(C(F)(F)F)c4)ncnc3s2)cc1`, -3.64% (active).
For `O=C(/C=C/C12c3ccccc3C(c3ccccc31)C1C(=O)N(c3ccccc3)C(=O)C12)c1ccc(Cl)cc1` (stereo not given), the growth is -37.1% (active).
For `CC(C)CCC[C@@H](C)[C@H]1CCC2C3=CCn4c(=O)ccc(=O)n4C3CC[C@@]21C` (stereo not given in full), the growth was -88.5% (active).
For `Cn1nnnc1-c1ccc(N)cc1` the value was 79%.
For `COc1ccc(NC(=O)C(=O)c2c[nH]c3ccc(F)cc23)cc1` the value was 96.4%.
`CC1(C)CC(=O)c2c(ccc(C(=O)C[C@H](N)CO)c2N)O1`: the growth was 43.4%.
With `O=C1C2=C(CCN(Cc3ccccc3)C2)N2CCN=C2N1Cc1ccc(C(F)(F)F)cc1`, the growth is 25.4%.
In the case of `O=C(/C=C/C12c3ccccc3C(c3ccccc31)C1C(=O)NC(=O)C12)c1ccc(Cl)cc1` (stereo not given), the growth was -55.2% (active).
For `O=c1ccn(C2OC(F)(CO)C(O)C2F)c(=O)[nH]1` (stereo not given) the value was 97.1%.
With `CN(C)S(=O)(=O)n1cnc([C@@H]2[C@@H]3C(=O)OC[C@@H]3C[C@]23N=CN(Cc2ccccc2)C3=O)c1`, the growth was 92.1%.
As to `O=C1CC(c2ccc3c(c2)OCO3)Nc2cc3c(cc21)OCO3` (stereo not given), the growth is 52.6%.
As for `COc1ccc2c(c1)/C(=C\c1sc(=S)[nH]c1O)C(C(=O)O)=N2`, the growth was 82.6%.
Regarding `O=c1[nH]c(=O)n(C2CC(O)C(CO)O2)cc1CO` (stereo not given), the growth is 102%.
With `COc1ccc(-c2cc(-c3ccc(Nc4nc(Nc5ccccc5)nc(Nc5ccc(Cl)cc5)n4)cc3)nc(N)c2C#N)cc1`, the growth was -71.5% (active).
As for `Cn1ncc2c(Nc3ccc(Br)cc3)nc(Nc3ccc(Br)cc3)nc21`, the growth was 68.3%.
In the case of `N#Cc1cnn2c(-c3ccc(Cl)cc3)nc(NC3CC3)nc12`, the growth was 69.2%.
For `COc1ccc(Cn2cnc3cc(C(=O)Nc4cccc5ccccc45)ccc32)c(OC)c1`, the growth is 29.8% [30 µM].
